Pf Dd2 growth: Plasmodium falciparum Dd2 growth inhibition; P. falciparum Dd2 growth, SYBR Green, 72 h; Potency, µM (doses to about 28.9 µM), most hits filed as inhibitors; 120,000 tested, 4.3% active; AID 1347417; active means well fitted inhibition curve with a large enough effect; further: nearly all actives have a fitted effect of over 65% in size
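Infected erythrocytes (Dd2, 0.3% parasitemia, 2.5% hematocrit final) are added to compound in RPMI-1640/Albumax II medium, grown 72 h at 37C in low oxygen, then lysed with saponin/Triton-X containing SYBR Green and read by fluorescence.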
Each line names hits and unclear results; the compound was inactive in the other large screens. This excerpt belongs to a sample that is enriched for hits.

COCCNC(=O)CCCN1C(=O)COc2ccc(C(=O)COc3ccccc3Cl)cc21	none
CC1CCN(C(=O)Cn2c(=O)n(CC3CCC(C(=O)NC(C)C)CC3)c(=O)c3sccc32)CC1 (stereo not drawn)	none
Cc1ccc(CNC(=O)c2c(Nc3ccccc3C)sc(C(=O)c3ccc(F)cc3)c2N)cc1	none
CS(=O)(=O)N1CCC(CC(=O)NCCCN2CCc3ccccc3C2)C1 (stereo not drawn)	none
CC(=O)N(C1CC1)C1CCOC2(CCN(C(=O)NCCc3ccccc3)CC2)C1 (stereo not drawn)	none
C[C@H]1[C@@H]2[C@@H](O)C([C@H](C)C(=O)NC3CCCCC3)CC[C@@]2(C)CC[C@@H]1NC(=O)c1ccccn1 (stereo partly drawn)	none
COc1cc(NC(=O)c2c(OC)cc(=O)n3c2CCCC3)cc(OC)c1OC	none
O=C(CCCc1ccccc1)N1CCC([C@@H]2CNC[C@H]2CO)CC1	none
CC(=O)N[C@H]1CO[C@H]2[C@@H]1OC[C@@H]2n1nnnc1Oc1cccc(N(C)C)c1	none
COc1cccc(NC(=O)c2cnc(-c3ccc(C)cc3)nc2-c2ccncc2)c1	none
O=C(O)Cc1cccn1-c1ccc(Cl)cc1	none
CC(C)n1ccnc1CN1CCCC12CCN(c1ccc(C(F)(F)F)cn1)CC2	Pf Dd2 growth 12.6µM
COCCC1(C(=O)O)CCCN(C(=O)CN(C)Cc2ccncc2)C1 (stereo not drawn)	none
C[C@]1(CO)[C@H]2Cc3sc(NC(=O)c4ccco4)nc3[C@@H](CC(=O)NCc3cccnc3)[C@]2(C)CC[C@H]1O	Pf Dd2 growth 7.1µM
O=C(Nc1ccc2c(c1)OCCO2)N1CCCC(Cc2noc(-c3ccncc3)n2)C1 (stereo not drawn)	none
CN(C)c1cccc(Oc2nnnn2[C@H]2CO[C@H]3[C@@H]2OC[C@@H]3NC(=O)CC2(CC(=O)O)CCCC2)c1	none
O=S(=O)(c1cccc(F)c1)N1CCC(OC2CCN(Cc3ccccc3)CC2)CC1	Pf Dd2 growth 2.8µM
COc1ccc(C(=O)N2CCCC3(CC(c4cccnc4)=NO3)C2)cc1 (stereo not drawn)	none
COc1ccc(-c2cc(C[C@H]3CNCC[C@H]3CC(=O)NCCN3CCOCC3)no2)cc1	none
O=C(c1nc(-c2ccc(Cl)cc2Cl)c2ccccn12)N1CCCC1	none
Cc1ccc([S+](=O)([O-])c2nnn3c2nc(NCc2ccncc2)c2ccccc23)cc1	none
O=C(NCc1ccc2c(c1)OCO2)c1nc(-c2ccc(Cl)cc2Cl)c2ccccn12	none
COC[C@@H]1CN(C(=O)Cc2ccccc2C)C[C@H]1c1nc(C2CC2)no1	none
CC1(C)[C@H](Cc2cc(CCO)on2)C[C@@H]1NCc1ccco1	none
COc1ccc(C(=O)Nc2nc3c(s2)C[C@@H]2[C@](C)(CO)[C@H](O)CC[C@@]2(C)[C@@H]3CC(=O)NCc2ccco2)cc1	Pf Dd2 growth 2µM
COC[C@@H]1CN(C(=O)c2n[nH]c3ccccc23)C[C@H]1c1nc(C)no1	none
Cc1ccc(NC(=O)C2CC(=O)N(c3n[nH]c4cc(Br)ccc34)C2)cc1 (stereo not drawn)	none
COCCNC(=O)c1nc(-c2ccc(F)cc2)c2ccccn12	none
COc1cc(OC)c(OC)cc1CN1CCc2nc(N3CCN(c4ncccn4)CC3)ncc2C1	Pf Dd2 growth 7.9µM
CCN(CC)C(=O)C[C@@H]1c2nc(NC(=O)C3CCC3)sc2C[C@@H]2[C@](C)(CO)[C@H](O)CC[C@]21C	Pf Dd2 growth 7.1µM
COc1ccc([C@H]2C[C@@H](O)[C@@H](O)[C@@H]2NC(=O)c2ccc(C(F)(F)F)cc2)cc1	none
CC(C)C(=O)N1CCCCCCNC(=O)[C@@H]2C[C@@H](C(=O)N3CCN(c4ccccn4)CC3)C[C@@H]21	none
Cc1ccc(C)c(N2CCN(c3nc4ccc(C(=O)c5ccccc5)cc4n4cnnc34)CC2)c1	none
COc1ccc(-c2nnc3ccc(Nc4cccc(OC)c4)nn23)nc1	Pf Dd2 growth 10µM
CCOC(=O)N1CCc2c(sc(NCc3ccc(N(C)C)cc3)c2C(=O)Nc2ccc(OC)cc2)C1	Pf Dd2 growth 11µM
CCc1cccc(OCC(=O)Nc2ccc(S(=O)(=O)Nc3ncccn3)cc2)c1	none
Fc1cccc(-c2nnn3c2nc(NCCc2ccccc2)c2ccccc23)c1	none
COc1ccccc1C(=O)N1CCC2(CC(C)=NO2)C1 (stereo not drawn)	none
CCC1Oc2ccc(NC(=O)c3ccc([N+](=O)[O-])cc3)cc2CN(Cc2ccc(F)cc2)C1=O (stereo not drawn)	none
CC(C)CCN(C)C1CCc2ccccc21 (stereo not drawn)	none
COC1C(=O)N(CC2CC2)C12CCN(S(=O)(=O)C(C)C)CC2 (stereo not drawn)	none
COC1CN(C2CCN(C(=O)c3ccoc3)CC2)C12CCOCC2 (stereo not drawn)	none
CN(C)Cc1nnc(C2CC(NC(=O)c3conc3-c3ccccc3)C2)n1C (stereo not drawn)	none
O=C(NCc1ccc2c(c1)OCO2)c1ccc2c(c1)N(Cc1ccc(F)cc1)C(=O)c1ccccc1S2=O (stereo not drawn)	none
CC(=O)c1ccc(NC(=O)NC[C@H]2C[C@@H]3CCN2C[C@@H]3CN2CCC(C)CC2)cc1	none
CC(C)(C)C1CCC2(CC1)NC(=O)N(CC(=O)N1CCN(c3ccccc3F)CC1)C2=O (stereo not drawn)	none

Screening results from PubChem BioAssay.
